Source: PubChem
LYPLA1 counter: counter-screen for PME1 inhibitors: inhibitors of human LYPLA1; O75608; recombinant LYPLA1, FP-Rh probe fluorescence polarization; inhibition, % at 5.9 µM; 0.16% of 320,000 active; AID 2174;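 active = inhibition above the mean of all tested compounds plus 3 SD, set per campaign, cut at about 14% in these data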;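 note: inhibitors block serine hydrolase probe labeling of LYPLA1 so polarization falls; 0% = enzyme with DMSO and 100% = wells lacking LYPLA1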
Target sequence (O75608 whole entry, looked up): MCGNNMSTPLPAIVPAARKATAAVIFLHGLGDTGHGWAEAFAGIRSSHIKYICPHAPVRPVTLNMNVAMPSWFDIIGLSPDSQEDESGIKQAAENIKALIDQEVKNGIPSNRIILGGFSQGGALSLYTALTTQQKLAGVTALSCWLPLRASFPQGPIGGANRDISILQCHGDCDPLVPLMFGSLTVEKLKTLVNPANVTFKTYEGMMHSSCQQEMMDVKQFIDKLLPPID
LYPLA2 counter: LYPLA2 (human) inhibition in PME1 counter-screen. O95372. recombinant LYPLA2, FP-Rh probe fluorescence polarization. inhibition, % at 5.9 µM. 0.38% of 320,000 active. AID 2177;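 active = inhibition above the screen-wide mean plus 3 SD, limit set per campaign, cut at about 26% in these data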;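 note: 0% = LYPLA2 with DMSO and 100% = wells lacking LYPLA2 enzyme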
pPAFAH inh: pPAFAH (human) enzyme inhibition | Q13093 | recombinant pPAFAH, FP-rhodamine probe fluorescence polarization | inhibition, % at 3.39 µM | 1.5% of 330,000 active;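 active = inhibition above the mean inhibition across the screen plus 3 SD, cut at about 25% in these data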;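 note: inhibitors block binding of the rhodamine activity-based probe so polarization drops; 0% = enzyme with DMSO and 100% = wells lacking pPAFAH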
PAFAH1B3 FP inh: inhibitors of human PAFAH1B3 | Q15102 | recombinant PAFAH1B3, FP-rhodamine probe, fluorescence polarization | inhibition, % at 3.39 µM | 0.28% of 340,000 active | AID 492972;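 active = inhibition above the screen-wide average of all tested compounds plus 3 SD, cut at about 25% in these data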;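 note: 0% = enzyme with DMSO only and 100% = wells lacking PAFAH1B3 protein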
PAFAH1B2 inh: PAFAH1B2 (human) inhibition; P68402; recombinant PAFAH1B2, FP-rhodamine activity probe, fluorescence polarization; inhibition, % at 3.39 µM; 1.2% of 340,000 active; AID 492953;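 active = inhibition above the mean of all tested compounds plus 3 SD, cut at about 24% in these data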;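 note: 0% = enzyme with DMSO and 100% = wells lacking PAFAH1B2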
Target sequence (P68402 whole entry, looked up): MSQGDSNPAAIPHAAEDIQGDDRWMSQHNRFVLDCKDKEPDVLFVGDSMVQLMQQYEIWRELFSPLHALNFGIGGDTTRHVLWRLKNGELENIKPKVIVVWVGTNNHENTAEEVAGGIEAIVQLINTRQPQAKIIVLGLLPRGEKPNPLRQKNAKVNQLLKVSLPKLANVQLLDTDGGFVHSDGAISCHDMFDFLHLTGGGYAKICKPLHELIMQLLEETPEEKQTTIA
PAFAH2 inh: inhibitors of human PAFAH2; recombinant PAFAH2, FP-rhodamine activity probe, fluorescence polarization; inhibition, % at 3.39 µM; 0.99% of 340,000 active; AID 492956;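 active = inhibition above the mean over all tested compounds plus 3 SD, cut at about 30% in these data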;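 note: inhibitors block probe labeling of enzyme so polarization drops; 0% = enzyme with DMSO and 100% = wells lacking PAFAH2 protein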
Starred values were filed as active, the others as inactive; x = no result given. Sampled rows, rich in hits. Any-hit rate of the full collection: about 2.9%.

SMILES	LYPLA1 counter	LYPLA2 counter	pPAFAH inh	PAFAH1B3 FP inh	PAFAH1B2 inh	PAFAH2 inh
O=C(O)c1cccc(Cn2c(Cl)c(/C=N/NC(=O)c3cc4ccccc4cc3O)sc2=O)c1	-3	-3	33*	17	20	29
O=C(CSc1nc2ccccc2n1-c1ccccc1)Nc1ncc(Cl)cc1Cl	-3	-3	27*	4	3	-9
O=C(CSc1ccc(Cl)cc1)OCc1nnc(-c2ccccc2)o1	1	12	26*	9	96*	11
COc1cc2cc(CN(Cc3nnnn3Cc3ccco3)C3CCCCC3)c(=O)[nH]c2cc1OC	-4	0	26*	7	4	6
CN(C)C(CNC(=O)c1ccc(NC(=O)CC#N)cc1)c1ccccc1 (stereo unspecified)	-9	-16	2	2	1	-11
NNC(=O)c1oc2nc(-c3cccs3)cc(-c3ccco3)c2c1N	-1	4	32*	6	11	15
N#Cc1c(Nc2ccccc2)c(/C=N/N=C/c2ccccc2)c[nH]c1=O	-2	0	15	10	4	5
C/C(CC(=O)Nc1ccc(N(C)C)cc1)=N\NC(=O)c1ccccc1O	-2	3	18	18	7	18
N/C(=N\OC(=O)Cc1ccccc1)c1cccc(Br)c1	0	-1	0	7	30*	5
O=C(CC1SC(=O)N(Cc2cccc3ccccc23)C1=O)Nc1nccs1 (stereo unspecified)	-2	-5	4	-5	2	-4
CCOc1ccccc1C(=O)OCC(=O)NCC1CCCO1 (stereo unspecified)	-5	-13	-2	5	4	5
Cc1cc(C)cc(N2C(=O)CC(Sc3ccccc3C(=O)O)C2=O)c1 (stereo unspecified)	3	8	-7	6	0	5
N#C/C(=C(/O)COC(=O)Cc1c[nH]c2ccccc12)c1nc2ccccc2[nH]1	-3	-5	25*	4	4	9
COC(=O)c1cc(S(=O)(=O)NCC2CCN(CCc3ccc(OC)cc3)CC2)cn1C	0	5	2	3	2	-5
Oc1ccc(-c2c(-c3ccsc3)sc3ccccc23)cc1	-10	-14	29*	2	2	1
N/C(Cc1cccc2ccccc12)=N\OC(=O)c1cccs1	1	0	15	3	0	-3
CC1(C)CC(=O)c2sc(NS(=O)(=O)c3ccc(Br)cc3)nc2C1	-1	0	-23	6	27*	9
O=C(OCc1ccc(Cl)c(Cl)c1)c1ccc[nH]1	-4	-3	-2	4	5	47*
O=c1c2ccccc2c(-c2ccccc2)nn1Cc1ccc(Cl)cc1	2	-7	1	-4	2	-2
O=C([C@H](Cc1ccccc1)NS(=O)(=O)c1ccc(Cl)cc1)N1CC[C@@]2(O)CCCC[C@H]2C1	0	-4	5	4	30*	26
Cc1ccccc1NS(=O)(=O)c1ccc(C(=O)NCC(c2ccco2)N(C)C)cc1 (stereo unspecified)	1	2	30*	-5	2	2
C/C(=N\N=C(c1ccccc1)c1ccccc1)c1cccs1	3	0	8	4	2	-4
CCC(=O)c1ccc(OCC(=O)NCCCN2CCOCC2)cc1	x	x	x	6	2	2
Fc1ccc(CN2CCCN(Cc3nc(-c4ccc5c(c4)OCO5)no3)CC2)cc1	-1	2	-4	1	2	9
Cc1ccccc1OCCn1c(S(=O)(=O)O)nc2c(N)ncnc21	2	2	4	45*	28*	46*
SMILES	LYPLA1 counter	LYPLA2 counter	pPAFAH inh	PAFAH1B3 FP inh	PAFAH1B2 inh	PAFAH2 inh
COc1ccc(-c2ccc(S(=O)(=O)N3CCCC3)cc2)cc1	3	10	26*	9	5	-1
COc1cc(/C=C2\SC(=S)N(CCCCC(=O)O)C2=O)ccc1OS(=O)(=O)c1ccc(C)cc1	5	10	13	3	30*	9
O=C(NNc1c2ccccc2nc2ccccc12)c1cccc(O)c1	-2	-4	26*	16	8	16
Cc1ccc(C)c(NS(=O)(=O)c2ccc(OCC(=O)NCC3CCCO3)cc2)c1 (stereo unspecified)	-3	-11	28*	2	5	4
CC(NC(=O)C12CC3CC(C)(CC(C)(C3)C1)C2)c1ccncc1 (stereo unspecified)	-1	-5	7	9	25*	11
CCOC(=O)C1=C(C)N(CC)C(=S)NC1c1ccccc1OC(F)F (stereo unspecified)	3	3	2	-2	2	-6
COc1ccc(NS(=O)(=O)c2ccc(O)c(C(=O)OCC(=O)NC(C)C3CC4CCC3C4)c2)cc1 (stereo unspecified)	2	4	31*	3	17	20
Cc1nc(SCc2ccccc2C#N)n[nH]1	-3	2	0	3	2	-2
CN(/N=C/c1cc(Cl)cc(Cl)c1O)C(=S)NC(C)(C)C	-1	5	7	4	9	3
CCOc1ccc(S(=O)(=O)Nc2ccc(C(=O)NCC(c3ccco3)N(C)C)cc2)cc1 (stereo unspecified)	4	2	13	2	5	1
CCNC(=S)N/N=C/c1cn(Cc2ccc(F)cc2)c2ccccc12	-5	9	11	24	4	4
COC(=O)CSc1[nH]c(=O)cc(C)c1C#N	4	5	0	9	2	5
CC1(c2ccc(OC(F)F)cc2)NC(=O)N(CC(=O)Nc2ccc3[nH]c(=O)[nH]c3c2)C1=O (stereo unspecified)	-1	-10	28*	0	2	1
O=C(O)c1cccc(S(=O)(=O)Nc2ccc3oc(=O)sc3c2)c1	-2	-5	4	7	27*	-4
COc1ccc(OC)c(-c2cc(C3CCN(C(=O)OC(C)(C)C)CC3)[nH]n2)c1	-1	0	2	10	1	4
C=C1CCC[C@]2(C)C[C@H]3OC(=O)C(CN4CCCCC4CO)[C@H]3CC12 (stereo partly specified)	-3	13	-1	5	36*	44*
O=C(COC(=O)CC1CC2CCC1C2)NCc1ccc(Cl)cc1 (stereo unspecified)	x	x	19	6	22	25
COC/C=C/C1=CC2=CC(=O)C(C)(OC(=O)c3cnc4ccccc4n3)C(=O)C2=CN1CCc1ccccn1 (stereo unspecified)	5	-5	25*	x	x	x
Cc1c(C)c(C)c(C(=O)c2ccc(NC(=O)c3ccccc3C(=O)O)cc2)c(C)c1C	1	-6	-1	141*	109*	167*
